# Where “and” joins values, the source holds several entries; their conditions need not be identical. Identical values can stand only once. Calls of active or inactive are those of the source. Cut-off read from the data, not from the text of the source, unless noted: active = inhibition above about 80%; inactive = the rest.
# Tests used:
# [1] = sensitizers of A549 cells to miR-34 induction, primary screen, imaging, A549 dox-inducible miR-34, nuclei and caspase counts (AID 1347080;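 active = compounds whose cell count with miR-34 switched on is under 0.7 times the count with it off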); details: A549 miR-34 inducible, Hoechst nuclei count, 48 h
# [2] = survival rescue of mitochondrial mutant cells in low glucose, primary screen, MELAS cybrids, Rieske KO mouse fibroblasts, CellTiter-Glo (AID 1508586;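 active = mean z-score across replicates of 1.96 or higher in either the MELAS or the Rieske mutant cell line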;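 note: z relative to plate mean and SD of compound and empty wells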)
# [3] = LFS_MB_P medulloblastoma growth inhibition, cell-based, chromothripsis tumors, cisplatin or BGB combos (AID 1671449); details: LFS_MB_P medulloblastoma cells;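 note: cells exposed for 96 hours; 0% = vehicle DMSO and 100% = killing by high DMSO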
# [4] = HDN33 neuroblastoma growth inhibition, cell-based, chromothripsis tumors, cisplatin or BGB combos (AID 1671450); details: HDN33 neuroblastoma cells, stronger effect = higher value;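 note: cells exposed to compound for four days; 0% = vehicle DMSO and 100% = cell killing by high DMSO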
# [5] = ICB984 medulloblastoma cell growth inhibition, synergistic combos for chromothripsis tumors, cisplatin or BGB combos (AID 1671451; call rule not given here;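 note: cells exposed for 96 hours before readout; 0% = vehicle DMSO and 100% = killing by high DMSO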); details: ICB984 medulloblastoma cells, drug combinations, stronger effect = higher value
# [6] = LFS_MB_1R medulloblastoma cell growth inhibition, synergistic combos for chromothripsis tumors, cisplatin or BGB combos (AID 1671452); details: LFS_MB_1R medulloblastoma cells, stronger effect = higher value;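 note: cells exposed for 96 hours before readout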
# [7] = HTB85 osteosarcoma cell growth inhibition, synergistic combos for chromothripsis tumors, BGB or cisplatin IC20 combos (AID 1671453); details: HTB85 osteosarcoma cells, drug combinations, stronger effect = higher value;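 note: cells exposed for 96 hours before readout; 0% = vehicle DMSO and 100% = high DMSO killing control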
# [8] = CRL2098 osteosarcoma cell growth inhibition, synergistic combos for chromothripsis tumors, BGB or cisplatin IC20 combos (AID 1671454); details: CRL2098 osteosarcoma cells, drug combinations, stronger effect = higher value;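 note: cells exposed for 96 h before readout; 0% = vehicle DMSO and 100% = killing by high DMSO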
# [9] = HD-MB03 medulloblastoma cell growth inhibition, synergistic combos for chromothripsis tumors, BGB or cisplatin IC20 combos (AID 1671455; in the data active = inhibition above about 83%;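 note: 0% = vehicle DMSO and 100% = high DMSO as cytotoxic control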); details: HD-MB03 medulloblastoma cells, stronger effect = higher value
# [10] = UWB1.289 ovarian carcinoma cell growth inhibition, synergistic combos for chromothripsis tumors, BGB or cisplatin combos (AID 1671456); details: UWB1.289 ovarian carcinoma cells, stronger effect = higher value;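 note: cells exposed to compound for four days; 0% = vehicle DMSO and 100% = killing by high DMSO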
# [11] = LFS_MB_2R medulloblastoma cell growth inhibition, synergistic combos for chromothripsis tumors, cisplatin combos (AID 1671457); details: LFS_MB_2R medulloblastoma cells, stronger effect = higher value;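 note: cells exposed to compound for four days before readout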
# [12] = MDA-MB-436 breast carcinoma cell growth inhibition, synergistic combos for chromothripsis tumors, BGB or cisplatin combos (AID 1671458; call rule not given here;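 note: cells exposed for 96 hours; 0% = vehicle DMSO and 100% = killing by high DMSO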); details: MDA-MB-436 breast carcinoma growth inhibition, drug combinations, stronger effect = higher value
# [13] = UWB1.289_BRCA1 ovarian cancer growth, cell-based, BGB or cisplatin combinations (AID 1671459); details: UWB1.289 BRCA1 ovarian carcinoma, drug combinations, stronger effect = higher value
# [14] = human astrocyte viability loss, single and combined drugs, cytotoxicity control for chromothriptic childhood tumor combination screen, cell-based, BGB or cisplatin IC20 combos (AID 1671460); details: Human astrocytes, drug combinations, stronger effect = higher value;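 note: cells exposed to compounds for 96 hours before viability readout; 0% = vehicle and 100% = killing control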
# [15] = growth inhibition of BT084 medulloblastoma cells, cell-based, ICGC_MB145, cisplatin and BGB IC40 combos (AID 1671461); details: drug combinations, stronger effect = higher value;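 note: cells exposed to drugs for 96 hours; 0% = vehicle DMSO and 100% = high DMSO full killing control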
# [16] = growth inhibition of RCMB18 medulloblastoma cells, cell-based, cisplatin and BGB IC40 combos (AID 1671462); details: stronger effect = higher value;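 note: cells exposed to compound for four days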
# [17] = growth inhibition of CRL1545 osteosarcoma cells, cell-based, cisplatin and BGB IC20 combos (AID 1671464); details: stronger effect = higher value;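 note: cells exposed to compound for 96 hours before readout; 0% = vehicle DMSO and 100% = high DMSO killing control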
# [18] = hESC survival regulators, cell-based (AID 493140; call rule not given here;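 note: cells exposed to compounds for four days before counting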); details: human embryonic stem cell survival screen; stronger effect = higher value
# [19] = liver-stage malaria parasite growth inhibition, primary screen, cell-based, HepG2, luciferase luminescence, HepG2 viability (AID 624349; in the data active = parasite load remaining mostly below about 12%, no sharp cut-off; inactive = mostly above about 10%;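 note: 100% = mean of DMSO negative control wells on the same plate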); details: P. berghei liver stage in HepG2, luciferase luminescence, concentration not given here; parasite load remaining: stronger effect = lower value; viability: measured here: HepG2 viability without parasites
# [20] = stronger effect = lower value, cell number ratio, induced over uninduced
# [21] = measured here: relative caspase fold change +Dox/-Dox
# [22] = measured here: total cells with miR-34 induction, stronger effect = lower value
# [23] = measured here: total cells without miR-34 induction
# [24] = MELAS cybrid survival, CellTiter-Glo 48 h, stronger effect = higher value
# [25] = Rieske KO mouse fibroblast survival, CellTiter-Glo 72 h
# [26] = at 0.5 µM, stronger effect = higher value
# [27] = measured here: combination with BGB IC20, at 0.005 µM
# [28] = measured here: combination with BGB IC40, at 0.005 µM
# [29] = measured here: combination with BGB IC40, at 0.05 µM
# [30] = measured here: combination with cisplatin, at 0.5 µM, stronger effect = higher value
# [31] = measured here: combination with cisplatin, at 5 µM, stronger effect = higher value
# [32] = measured here: with BGB IC20 combination, at 0.5 µM
# [33] = measured here: with cisplatin IC20 combination, at 0.5 µM
# [34] = measured here: 5 uM single agent, at 5 µM
# [35] = measured here: combination with cisplatin, at 0.5 µM
# [36] = measured here: combination with cisplatin, at 5 µM
structure (smiles),measurement,setting,value
CC(C=CC(=O)NO)=CC(C)C(=O)c1ccc(N(C)C)cc1 (stereo not drawn),fold change,[1]; [20],0.905 (inactive)
same,fold change,[1]; [21],0.765
same,cell count,[1]; [22],830
same,cell count,[1]; [23],918
same,z-score,[2]; [24],-0.131 (inactive)
same,z-score,[2]; [25],-2.46
same,inhibition,[3]; [26],124% (active)
same,inhibition,[3]; [27],-30%
same,inhibition,[3]; [28],-20.9%
same,inhibition,[3]; [29],-37.3%
same,inhibition,[3]; [30],130%
same,inhibition,[3]; [31],120%
same,inhibition,"[4]; BGB combo, at 5 µM",99.8%
same,inhibition,[4]; at 0.5 µM,92.3% (active)
same,inhibition,"[4]; cisplatin combo, at 5 µM",99.9%
same,inhibition,[4]; [32],85.6%
same,inhibition,[4]; [33],98.3%
same,inhibition,"[4]; single agent, at 5 µM",99.9%
same,inhibition,"[5]; BGB IC20 combo, at 0.005 µM",83.1%
same,inhibition,"[5]; BGB IC40 combo, at 0.005 µM",90.3%
same,inhibition,"[5]; BGB IC40 combo, at 0.05 µM",97.7%
same,inhibition,[5]; at 0.5 µM,-36.8% (inactive)
same,inhibition,"[5]; cisplatin combo, at 0.05 µM",97.7%
same,inhibition,"[5]; cisplatin combo, at 0.5 µM",-29%
same,inhibition,"[5]; cisplatin combo, at 5 µM",-20.2%
same,inhibition,[5]; [34],-13.2%
same,inhibition,[6]; at 0.5 µM,87.3% (active)
same,inhibition,[6]; [29],4.15%
same,inhibition,[6]; [35],99.9%
same,inhibition,[6]; [36],98.9%
same,inhibition,[7]; at 0.5 µM,98.7% (active)
same,inhibition,"[7]; measured here: with BGB IC20, at 0.5 µM",97.4%
same,inhibition,"[7]; measured here: with BGB IC20, at 5 µM",99.9%
same,inhibition,"[7]; measured here: with cisplatin IC20, at 0.5 µM",99.9%
same,inhibition,"[7]; measured here: with cisplatin IC20, at 5 µM",100%
same,inhibition,"[7]; single agent, at 5 µM",99.9%
same,inhibition,[8]; at 0.5 µM,70.4% (inactive)
same,inhibition,"[8]; measured here: combination with BGB at IC20, at 0.5 µM",75.9%
same,inhibition,"[8]; measured here: combination with cisplatin at IC20, at 0.5 µM",61.3%
same,inhibition,[9]; at 0.5 µM,89% (active)
same,inhibition,"[9]; measured here: combo with BGB at IC20, at 0.5 µM",79.1%
same,inhibition,"[9]; measured here: combo with cisplatin at IC20, at 0.5 µM",99.7%
same,inhibition,[10]; at 0.5 µM,67.5% (inactive)
same,inhibition,"[10]; measured here: inhibition with BGB combination, at 0.05 µM",-6.23%
same,inhibition,"[10]; measured here: inhibition with cisplatin combination, at 0.05 µM",29.6%
same,inhibition,[11]; at 0.5 µM,78.3% (inactive)
same,inhibition,[11]; [35],92.3%
same,inhibition,[11]; [36],103%
same,inhibition,[12]; at 0.5 µM,53.4% (inactive)
same,inhibition,"[12]; measured here: BGB combination, at 0.5 µM",39%
same,inhibition,"[12]; measured here: BGB combination, at 5 µM",63.1%
same,inhibition,"[12]; measured here: cisplatin combination, at 0.5 µM",54.4%
same,inhibition,"[12]; measured here: cisplatin combination, at 5 µM",81.3%
same,inhibition,"[13]; BGB combination, concentration series, at 5 µM",116%
same,inhibition,[13]; at 0.5 µM,68.2% (inactive)
same,inhibition,"[13]; cisplatin combination, concentration series, at 5 µM",131%
same,inhibition,[14]; at 0.5 µM,97% (active)
same,inhibition,"[14]; measured here: combo with BGB IC20, at 0.5 µM",96.5%
same,inhibition,"[14]; measured here: combo with cisplatin IC20, at 0.5 µM",96%
same,inhibition,[15]; at 0.5 µM,86.5% (active)
same,inhibition,"[15]; cisplatin combination, at 0.5 µM",101%
same,inhibition,"[15]; cisplatin combination, at 5 µM",104%
same,inhibition,"[15]; measured here: BGB IC40 combination 0.05 uM, at 0.05 µM",36.8%
same,inhibition,"[15]; single agent, at 5 µM",106%
same,inhibition,[16]; at 0.5 µM,83.6% (active)
same,inhibition,"[16]; cisplatin combo, at 5 µM",98.1%
same,inhibition,"[16]; measured here: BGB IC40 combination, at 0.05 µM",13.5%
same,inhibition,[16]; [35],87.1%
same,inhibition,"[16]; single agent, at 5 µM",98.2%
same,inhibition,[17]; at 0.5 µM,88.1% (active)
same,inhibition,[17]; [32],86.4%
same,inhibition,[17]; [33],88.7%
same,inhibition,"[17]; single agent, at 0.05 µM",54.1%
same,inhibition,"[17]; single agent, at 5 µM",87.3%
CC(C)(C)CC(C)(C)c1ccc(OCOCCOCCO)c(Cc2cc(C(C)(C)CC(C)(C)C)cc(Cc3cc(C(C)(C)CC(C)(C)C)ccc3OCOCCOCCO)c2OCOCCOCCO)c1,survival,[18],1.75 (inactive)
same,parasite load remaining,[19],112% (inactive)
same,viability,[19],98.8%
same,fold change,[1]; [20],0.877 (inactive)
same,fold change,[1]; [21],1.23
same,cell count,[1]; [22],7920
same,cell count,[1]; [23],9040
same,z-score,[2]; [24],-2.08 (inactive)
same,z-score,[2]; [25],-1.21
O=c1[nH]cnc2c1ncn2C1OC(CO)C(O)C1O (stereo not drawn),fold change,[1]; [20],0.971 (inactive)
same,fold change,[1]; [21],0.634
same,cell count,[1]; [22],8460
same,cell count,[1]; [23],8710
same,z-score,[2]; [24],-0.214 (inactive)
same,z-score,[2]; [25],-0.0718
same,inhibition,[3]; [26],-10.7% (inactive) and -25.9% (inactive)
same,inhibition,[3]; [27],-29.2% and -10.3%
same,inhibition,[3]; [28],-37.9% and -36.7%
same,inhibition,[3]; [29],-34.2% and -41.2%
same,inhibition,[3]; [30],-24.2% and -36.9%
same,inhibition,[3]; [31],-32.2% and -50.7%
same,inhibition,"[4]; BGB combo, at 5 µM",-71.8% and -17.3%
same,inhibition,[4]; at 0.5 µM,-41% (inactive) and -8.53% (inactive)
same,inhibition,"[4]; cisplatin combo, at 5 µM",-53.5% and 3.12%
same,inhibition,[4]; [32],-43% and -17%
same,inhibition,[4]; [33],-29.3% and -1.72%
same,inhibition,"[4]; single agent, at 5 µM",-56.1% and -7.95%
same,inhibition,"[5]; BGB IC20 combo, at 0.005 µM",-8.62% and -21.3%
same,inhibition,"[5]; BGB IC40 combo, at 0.005 µM",-26.4% and -10.8%
same,inhibition,"[5]; BGB IC40 combo, at 0.05 µM",-29.3% and -11.3%
same,inhibition,[5]; at 0.5 µM,-22.2% (inactive) and -24.4% (inactive)
same,inhibition,"[5]; cisplatin combo, at 0.05 µM",-36% and -15.3%
same,inhibition,"[5]; cisplatin combo, at 0.5 µM",-33.9% and -9.22%
same,inhibition,"[5]; cisplatin combo, at 5 µM",-24.4% and -48%
same,inhibition,[5]; [34],-3.92% and -14.5%
same,inhibition,[6]; at 0.5 µM,-44.3% (inactive) and -17.7% (inactive)
same,inhibition,[6]; [29],-7.53% and -27.6%
same,inhibition,[6]; [35],-65.5% and -12.7%
same,inhibition,[6]; [36],-61.2% and -68.6%
